Data as given in the supplement of paper PMC11172423.

Legend:
[1] = tested on: Falciformispora senegalensis CBS197.79; test: growth relative to untreated control; higher = less inhibition, active = 20 or less
Procedure, shortened: (§1)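 Growth was expressed as metabolic activity relative to the untreated growth control, with both corrected using a blank of medium plus dye. Hyphal fragments of M. mycetomatis MM55 or F. senegalensis CBS197.79 were suspended to 68–72% transmission at 660 nm in colourless RPMI 1640 containing L-glutamine and MOPS. In 96-well plates they were exposed to compound at 100 or 25 µM for 7 days at 37 °C, and viability was read with MTS (2 h, 490 nm) or resazurin (600 nm).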

[2] = tested on: Madurella mycetomatis MM55; test: as above
Procedure, shortened: as §1

Measured: growth

CS(=O)(=O)c1ccc(-c2cnn3c2NC(c2cccc(S(=O)(=O)C4CC4)c2)CC3)cc1 (stereo not drawn)
inactive: [1]; 25 µM 72.5% | [1]; 100 µM 88.1% | [2]; 25 µM 97.1% | [2]; 100 µM 82.5%

FC(F)(F)c1ccnc(Nc2cn3cc(-c4ccc(N5CCOCC5)nc4)ccc3n2)n1
inactive: [1]; 25 µM 91.1% | [1]; 100 µM 92.1% | [2]; 25 µM 73.7% | [2]; 100 µM 132%

Cc1onc(-c2ccccc2)c1-c1ccc(S(N)(=O)=O)cc1
inactive: [1]; 25 µM 97% | [1]; 100 µM 105% | [2]; 25 µM 117% | [2]; 100 µM 91.1%

CN1CCC(Oc2nc(Nc3ccccc3)nc3[nH]cc(-c4cnn(C)c4)c23)CC1
inactive: [1]; 25 µM 89% | [1]; 100 µM 79% | [2]; 25 µM 78.3%
active: [2]; 100 µM 17.9%

Cc1cccc(-c2noc(-c3ccccc3)n2)c1
inactive: [1]; 25 µM 86.3% | [1]; 100 µM 99.4% | [2]; 25 µM 90.6% | [2]; 100 µM 68.5%

N#CC[C@H](C1CCCC1)n1cc(-c2ncnc3[nH]ccc23)cn1
inactive: [1]; 25 µM 110% | [1]; 100 µM 103% | [2]; 25 µM 76.6% | [2]; 100 µM 92.4%

CCN1C(=O)N(CCC(C)C)C2(CCN(Cc3cc(O)cc(Cl)c3)CC2)C1=O
inactive: [1]; 25 µM 91% | [1]; 100 µM 92.9% | [2]; 25 µM 99.4% | [2]; 100 µM 104%

NC(=O)c1cccc(CN2Cc3ccccc3OC3(CCN(Cc4c[nH]c5cnccc45)CC3)C2)c1
inactive: [1]; 25 µM 85% | [1]; 100 µM 96.6% | [2]; 25 µM 54.2% | [2]; 100 µM 71.2%

Cc1cccc(C=NNc2cc(N3CCOCC3)nc(OCCc3ccccn3)n2)c1
active: [2]; 100 µM 10.4%
inactive: [1]; 25 µM 82.1% | [1]; 100 µM 101% | [2]; 25 µM 45.9%

NC(=O)C(c1ccccc1)(c1ccccc1)[C@@H]1CCN(CCc2ccc3c(c2)CCO3)C1
inactive: [1]; 25 µM 95.3% | [1]; 100 µM 97.9% | [2]; 25 µM 106% | [2]; 100 µM 79.1%

CCn1cnc2c(N3CCCC(c4ccncc4)C3)ncnc21 (stereo not drawn)
inactive: [1]; 25 µM 99.7% | [1]; 100 µM 94.6% | [2]; 25 µM 84.4% | [2]; 100 µM 62.5%

CCCOc1ccc(C(F)(F)F)cc1NC(=O)c1nc2nccc(C)n2n1
inactive: [1]; 25 µM 91.7% | [1]; 100 µM 90% | [2]; 25 µM 62% | [2]; 100 µM 84.4%
